From PubChem BioAssay (NCI)
Compounds without any hit were thinned out: in the full panel of roughly 83,000, 20% have a hit.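 Single-dose data. Exposure time 48 hours. Values below 10 considered active.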 Active and inactive are the calls of the source.

Key:
Assay in all cases: NCI-60 one-dose screen, 48 h (100 = growth as untreated, 0 = no growth, -100 = all killed)
SR leukemia = settings: 10 µM unless noted
RPMI-8226 leukemia = settings: 10 µM unless noted
OVCAR-8 ovarian = settings: 10 µM unless noted
OVCAR-5 ovarian = settings: 10 µM unless noted
OVCAR-4 ovarian = settings: 10 µM
SK-OV-3 ovarian = settings: 10 µM unless noted
IGROV1 ovarian = settings: 10 µM unless noted
OVCAR-3 ovarian = settings: 10 µM unless noted
NCI/ADR-RES ovarian = settings: 10 µM unless noted
T-47D breast = settings: 10 µM unless noted
MDA-MB-435 melanoma = settings: 10 µM unless noted
SW-620 colon = settings: 10 µM unless noted
HCT-116 colon = settings: 10 µM unless noted
HCC-2998 colon = settings: 10 µM unless noted
KM12 colon = settings: 10 µM unless noted
BT-549 breast = settings: 10 µM unless noted
MCF7 breast = settings: 10 µM unless noted
HS 578T breast = settings: 10 µM unless noted

Measured: growth

O=C(O)CC1CCCCC1c1ccccc1 (configuration not stated)
inactive: SR leukemia 98.5% | RPMI-8226 leukemia 104% | OVCAR-8 ovarian 106% | OVCAR-5 ovarian 102% | OVCAR-4 ovarian 109% | SK-OV-3 ovarian 104% | IGROV1 ovarian 108% | OVCAR-3 ovarian 118% | NCI/ADR-RES ovarian 114% | T-47D breast 104% | MDA-MB-435 melanoma 115% | SW-620 colon 111% | HCT-116 colon 98.4% | HCC-2998 colon 106% | KM12 colon 110%

Cc1cc[n+](CCCCCCCCCC[n+]2ccc(C)cc2)cc1
inactive: SR leukemia 98.9% | RPMI-8226 leukemia 102% | OVCAR-8 ovarian 99% | OVCAR-5 ovarian 97.9% | OVCAR-4 ovarian 99.4% | SK-OV-3 ovarian 97.8% | IGROV1 ovarian 112% | OVCAR-3 ovarian 99.4% | NCI/ADR-RES ovarian 94.3% | BT-549 breast 101% | MDA-MB-435 melanoma 102% | SW-620 colon 103% | MCF7 breast 93.6% | HCT-116 colon 96.4% | HCC-2998 colon 92.8%

CC1=C/C(=C(\c2cc(C)c(O)c(C(=O)O)c2)c2c(Cl)cccc2Cl)C=C(C(=O)O)C1=O
inactive: SR leukemia 102% | RPMI-8226 leukemia 102% | OVCAR-8 ovarian 100% | OVCAR-5 ovarian 106% | OVCAR-4 ovarian 108% | SK-OV-3 ovarian 93.3% | IGROV1 ovarian 101% | HS 578T breast 99.2% | NCI/ADR-RES ovarian 99.9% | T-47D breast 98.3% | BT-549 breast 99.3% | MDA-MB-435 melanoma 108% | SW-620 colon 110% | MCF7 breast 92.7% | HCT-116 colon 105% | HCC-2998 colon 110% | KM12 colon 103%

CCOC(=O)C(c1ccccc1)N1C(=O)c2ccccc2C1=O (configuration not stated)
inactive: SR leukemia 115% | RPMI-8226 leukemia 98% | OVCAR-8 ovarian 99.7% | OVCAR-5 ovarian 99.7% | OVCAR-4 ovarian 97.7% | SK-OV-3 ovarian 95.4% | IGROV1 ovarian 96.5% | HS 578T breast 92.3% | NCI/ADR-RES ovarian 99.3% | T-47D breast 97.3% | BT-549 breast 90.3% | MDA-MB-435 melanoma 93.1% | SW-620 colon 97.4% | MCF7 breast 91.4% | HCT-116 colon 98.5% | HCC-2998 colon 98.4% | KM12 colon 98.8%

CCOC(=O)c1ccc2nc(-c3c(C)nn(-c4ccccc4)c3N3CCOCC3)[nH]c2c1
inactive: SR leukemia 74% | RPMI-8226 leukemia 84.4% | OVCAR-8 ovarian 93.4% | OVCAR-5 ovarian 103% | OVCAR-4 ovarian 87.1% | SK-OV-3 ovarian 95.3% | IGROV1 ovarian 81.4% | OVCAR-3 ovarian 93.5% | NCI/ADR-RES ovarian 95.9% | T-47D breast 73% | BT-549 breast 93.4% | MDA-MB-435 melanoma 99.4% | SW-620 colon 97.3% | MCF7 breast 88.6% | HCT-116 colon 93.2% | HCC-2998 colon 95.9% | KM12 colon 96.9%

COc1cc(C)cc2oc3oc(=O)c(-c4nc5ccccc5s4)cc3c(=O)c12
inactive: SR leukemia 105% | RPMI-8226 leukemia 94.1% | OVCAR-8 ovarian 86.4% | OVCAR-5 ovarian 89.7% | OVCAR-4 ovarian 96.7% | SK-OV-3 ovarian 111% | IGROV1 ovarian 83.2% | OVCAR-3 ovarian 85.3% | NCI/ADR-RES ovarian 94.4% | T-47D breast 91.2% | BT-549 breast 92.7% | MDA-MB-435 melanoma 95.3% | SW-620 colon 83.9% | HCT-116 colon 93.4% | HCC-2998 colon 109% | KM12 colon 93.1%

CC(C)C1=NOC(=O)C1=Cc1cn(-c2ccccc2)nc1-c1ccc(Br)cc1
active: SR leukemia -23.1% | RPMI-8226 leukemia -29.6%
inactive: OVCAR-8 ovarian 80.8% | OVCAR-5 ovarian 100% | OVCAR-4 ovarian 98.8% | SK-OV-3 ovarian 99.9% | IGROV1 ovarian 72.5% | OVCAR-3 ovarian 85.4% | NCI/ADR-RES ovarian 101% | T-47D breast 74.8% | BT-549 breast 119% | MDA-MB-435 melanoma 71.3% | SW-620 colon 57.7% | HCT-116 colon 64.2% | HCC-2998 colon 76.2% | KM12 colon 85.4%

Cc1cc(C)c(O)c(CNCCCCCCNCc2cc(C)cc(C)c2O)c1
active: SR leukemia -48.3% | RPMI-8226 leukemia -20.8% | OVCAR-8 ovarian -12.4% | NCI/ADR-RES ovarian 8.8% | T-47D breast -60.8% | MDA-MB-435 melanoma -90.8% | SW-620 colon -75.4% | MCF7 breast -81.4% | HCT-116 colon -42.9% | HCC-2998 colon -84.3% | KM12 colon -38.2%
inactive: OVCAR-5 ovarian 13.9% | OVCAR-4 ovarian 46.1% | SK-OV-3 ovarian 84.9% | IGROV1 ovarian 36.4% | OVCAR-3 ovarian 22%

Cc1nn(-c2ccccc2)c(N2CCOCC2)c1-c1nc2ccc([N+](=O)[O-])cc2[nH]1
inactive: SR leukemia 87.2% | RPMI-8226 leukemia 97.6% | OVCAR-8 ovarian 102% | OVCAR-5 ovarian 108% | OVCAR-4 ovarian 98.9% | SK-OV-3 ovarian 135% | IGROV1 ovarian 111% | OVCAR-3 ovarian 110% | NCI/ADR-RES ovarian 105% | T-47D breast 95.8% | MDA-MB-435 melanoma 96.1% | SW-620 colon 116% | MCF7 breast 96.6% | HCT-116 colon 97.8% | HCC-2998 colon 133% | KM12 colon 103%

CCn1cc(-c2ccnc(NCCNS(=O)(=O)c3ccc(Br)cc3)c2)c(-c2cccc(OC)c2)n1
inactive: SR leukemia 42.2% | RPMI-8226 leukemia 25% | OVCAR-8 ovarian 63.5% | OVCAR-5 ovarian 97.6% | OVCAR-4 ovarian 55.3% | SK-OV-3 ovarian 76.6% | IGROV1 ovarian 60.8% | OVCAR-3 ovarian 78.3% | NCI/ADR-RES ovarian 73.9% | T-47D breast 16.3% | BT-549 breast 99.7% | MDA-MB-435 melanoma 83.7% | SW-620 colon 81.7% | HCT-116 colon 51.6% | HCC-2998 colon 111% | KM12 colon 82.8%

CCCCC(CC)COC(=O)C[N+](C)(C)CCOC(c1ccccc1)c1ccccc1 (configuration not stated)
inactive: OVCAR-8 ovarian 48.8% | OVCAR-5 ovarian 75.6% | OVCAR-4 ovarian 22.9% | SK-OV-3 ovarian 59% | OVCAR-3 ovarian 19.2% | NCI/ADR-RES ovarian 99.1% | BT-549 breast 17.6% | SW-620 colon 52.2% | MCF7 breast 33.6% | HCT-116 colon 31.7%
active: SR leukemia -30.2% | RPMI-8226 leukemia -61% | IGROV1 ovarian -0.732% | MDA-MB-435 melanoma 0.527% | HCC-2998 colon 3.56%

O=C(CSc1nc2ccc([N+](=O)[O-])cc2[nH]1)Nc1cccc(Cl)c1
active: RPMI-8226 leukemia -19.6% | OVCAR-4 ovarian 2.46%
inactive: SR leukemia 12.7% | OVCAR-8 ovarian 18.7% | OVCAR-5 ovarian 61.4% | SK-OV-3 ovarian 29.4% | IGROV1 ovarian 37.9% | OVCAR-3 ovarian 19% | NCI/ADR-RES ovarian 25.4% | BT-549 breast 17.2% | SW-620 colon 39.9% | MCF7 breast 15.3% | HCT-116 colon 14.7% | HCC-2998 colon 34.4% | KM12 colon 23.9%

CC1Cc2ccc(OCCN(C)C)cc2C1=O (configuration not stated)
inactive: SR leukemia 101% | RPMI-8226 leukemia 88.4% | OVCAR-8 ovarian 101% | OVCAR-5 ovarian 105% | OVCAR-4 ovarian 110% | SK-OV-3 ovarian 97.8% | IGROV1 ovarian 106% | OVCAR-3 ovarian 110% | NCI/ADR-RES ovarian 107% | BT-549 breast 99.3% | MDA-MB-435 melanoma 102% | SW-620 colon 101% | HCT-116 colon 95.4% | HCC-2998 colon 109%

FC(F)(F)c1ccc2c(c1)Sc1ccccc1N2
inactive: SR leukemia 89.5% | RPMI-8226 leukemia 92.7% | OVCAR-8 ovarian 96.7% | OVCAR-5 ovarian 98.2% | OVCAR-4 ovarian 97% | SK-OV-3 ovarian 105% | IGROV1 ovarian 92.6% | HS 578T breast 85.5% | NCI/ADR-RES ovarian 104% | T-47D breast 77.7% | BT-549 breast 93.3% | MDA-MB-435 melanoma 97.1% | SW-620 colon 100% | MCF7 breast 95.4% | HCT-116 colon 100% | HCC-2998 colon 102% | KM12 colon 95%

CC(C)OC(=O)Nc1cc(F)ccc1F
inactive: SR leukemia 96.1% | RPMI-8226 leukemia 103% | OVCAR-8 ovarian 100% | OVCAR-5 ovarian 93.8% | OVCAR-4 ovarian 106% | SK-OV-3 ovarian 101% | IGROV1 ovarian 93.7% | HS 578T breast 110% | NCI/ADR-RES ovarian 102% | T-47D breast 94.8% | BT-549 breast 111% | MDA-MB-435 melanoma 99.4% | SW-620 colon 99.8% | MCF7 breast 97.1% | HCT-116 colon 105% | HCC-2998 colon 98.3% | KM12 colon 103%

COc1cc(C)cc2oc3oc(=O)c(C(=O)c4cc5cc(Br)ccc5o4)cc3c(=O)c12
inactive: SR leukemia 102% | RPMI-8226 leukemia 120% | OVCAR-8 ovarian 104% | OVCAR-5 ovarian 98.9% | OVCAR-4 ovarian 110% | SK-OV-3 ovarian 114% | IGROV1 ovarian 92.8% | OVCAR-3 ovarian 107% | NCI/ADR-RES ovarian 110% | T-47D breast 107% | BT-549 breast 100% | MDA-MB-435 melanoma 104% | SW-620 colon 101% | MCF7 breast 101% | HCT-116 colon 99.7% | HCC-2998 colon 110% | KM12 colon 107%

CC[C@]1(O)CC2CN(CCc3c([nH]c4ccccc34)[C@@](C(=O)OC)(c3cc4c(cc3OC)N(C=O)[C@H]3[C@@](O)(C(=O)OC)[C@H](OC(C)=O)[C@]5(CC)C=CCN6CC[C@]43[C@@H]65)C2)C1 (some centres not stated)
active: SK-OV-3 ovarian 4.03% | OVCAR-3 ovarian -49.2% | MDA-MB-435 melanoma -25.7% | HCT-116 colon 5.51% | HCC-2998 colon 0.206% | KM12 colon -30.7%
inactive: SR leukemia 13% | RPMI-8226 leukemia 18.7% | OVCAR-8 ovarian 13.2% | OVCAR-5 ovarian 32.2% | OVCAR-4 ovarian 43% | IGROV1 ovarian 39.4% | NCI/ADR-RES ovarian 11.3% | T-47D breast 91% | BT-549 breast 15.7% | SW-620 colon 24% | MCF7 breast 21.9%

O=C1CC(c2ccccc2)Cc2nc3ccc(Br)cc3cc21 (configuration not stated)
inactive: SR leukemia 13.1% | RPMI-8226 leukemia 50% | OVCAR-8 ovarian 24.1% | OVCAR-5 ovarian 27.2% | OVCAR-4 ovarian 47% | SK-OV-3 ovarian 47.6% | IGROV1 ovarian 22% | NCI/ADR-RES ovarian 17.1% | T-47D breast 67.2% | SW-620 colon 25.1% | MCF7 breast 61.2% | HCC-2998 colon 27%
active: OVCAR-3 ovarian -28.4% | BT-549 breast 6.48% | MDA-MB-435 melanoma -39.8% | HCT-116 colon 5.56% | KM12 colon 8.94%

Cc1ccc(S(=O)(=O)n2cc(C(=O)C(=O)N3CCCCC3)c3ccccc32)cc1
inactive: SR leukemia 57.6% | RPMI-8226 leukemia 45.9% | OVCAR-8 ovarian 91.9% | OVCAR-5 ovarian 76.3% | OVCAR-4 ovarian 49.9% | SK-OV-3 ovarian 92% | IGROV1 ovarian 71.9% | OVCAR-3 ovarian 77% | NCI/ADR-RES ovarian 73.8% | T-47D breast 36.1% | BT-549 breast 74.8% | MDA-MB-435 melanoma 87.1% | SW-620 colon 123% | MCF7 breast 85.8% | HCT-116 colon 65.6% | HCC-2998 colon 82.3% | KM12 colon 87.6%
